M1 ag: human M1 muscarinic receptor agonism | activation, % at 3 µM | 360,000 tested, 0.33% active | CHO-K1 hM1, Fluo-8 calcium fluorescence, agonist mode; 0% DMSO, 100% acetylcholine EC100;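 active = activation above the run's mean compound activation plus 3 SD, cut at about 16% in these data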;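 note: peak over basal fluorescence ratio within a 140 s kinetic read after compound addition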
Target sequence (P11229 whole entry, looked up): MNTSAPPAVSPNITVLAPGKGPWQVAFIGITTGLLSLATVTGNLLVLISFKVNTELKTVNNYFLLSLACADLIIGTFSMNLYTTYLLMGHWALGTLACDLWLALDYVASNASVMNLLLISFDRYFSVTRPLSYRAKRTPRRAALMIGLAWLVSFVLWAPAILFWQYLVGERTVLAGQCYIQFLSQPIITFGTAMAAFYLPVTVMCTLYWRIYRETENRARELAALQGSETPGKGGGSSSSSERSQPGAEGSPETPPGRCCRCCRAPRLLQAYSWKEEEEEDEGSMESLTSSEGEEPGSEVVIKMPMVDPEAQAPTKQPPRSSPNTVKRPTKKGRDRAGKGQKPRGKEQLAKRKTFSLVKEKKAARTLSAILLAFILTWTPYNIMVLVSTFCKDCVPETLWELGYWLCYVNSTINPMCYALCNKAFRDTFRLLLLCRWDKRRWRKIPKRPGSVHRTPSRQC
CHO-K1 Ca antag: nonselective inhibitor or artifact in parental CHO-K1 cells; ATP-induced calcium, Fluo-8 fluorescence; inhibition, % at 3 µM; 360,000 tested, 0.6% active;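 active = inhibition above a per-plate cutoff, the plate's mean sample inhibition plus 3 SD, cut at about 24% in these data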;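 note: 0% = DMSO plus EC80 ATP and 100% = DMSO alone without ATP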
M1 PAM parental: M1 PAM counterscreen hit in parental CHO-K1 cells. ATP EC20, Fluo-8 calcium fluorescence; 0% at ATP EC20, 100% at ATP max. activation, % at 3 µM. 360,000 tested, 0.02% active. AID 602247;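 active = activation above the run cutoff, the mean activation of all test compounds plus 3 SD, cut at about 40% in these data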;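 note: peak over basal fluorescence ratio in a 140 s read after ATP addition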
CHRM1 PAM: human CHRM1 positive allosteric modulation. P11229. CHO-K1 hM1, Fluo-8 calcium fluorescence, ACh EC20; 0% = ACh EC20, 100% = maximal ACh. activation, % at 3 µM. 360,000 tested, 0.088% active; in the data active = activation above about 19%, passing the limit was not always enough
CHRM1 antagonist: blocks human M1 muscarinic receptor | P11229 | CHO-K1 hM1, Fluo-8 calcium fluorescence, ACh EC80 antagonist | inhibition, % at 3 µM | 360,000 tested, 1.3% active | AID 588852;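 active = percent inhibition above its own plate's cutoff, namely the mean of that plate's compound wells plus 3 SD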;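 note: peak over basal fluorescence ratio during 140 s after agonist addition; 0% = ACh EC80 plus DMSO and 100% = DMSO alone without agonist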
M1 ag parental: M1 agonist counterscreen hit in parental CHO-K1 cells | activation, % at 3 µM | 360,000 tested, 0.48% active | AID 602248 | Fluo-8 calcium fluorescence; scaled to maximal ATP response, vehicle zero; in the data active = activation above about 15%;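 note: untransfected CHO-K1 host cells lacking M1 receptor as counterscreen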
Numbers without * were called inactive; ! = repeats disagree. This is a sample that favours compounds with a hit; in the whole collection about 2.3% have one here.

SMILES | M1 ag | CHO-K1 Ca antag | M1 PAM parental | CHRM1 PAM | CHRM1 antagonist | M1 ag parental
Cc1ccc2oc(=O)c3cc(C(=O)NCCCN4CCc5ccccc5C4)sc3c2c1 | -14 | -15 | 18 | -21 | 25* | 0
CCCCNC(=S)N(C)/N=C/c1ccc(OCC(=O)Nc2c(C)cc(C)cc2C)c(OC)c1 | -1 | 5 | -4 | 3 | -7 | -1
CCN(CC)c1ccc(C(=C2C=CC(=[N+](CC)CC)C=C2)c2ccc(S(=O)(=O)O)cc2S(=O)(=O)[O-])cc1 | -2 | -6 | -7 | 6 | -7 | 0
CN(CC(=O)NCc1ccccc1)CC(=O)Nc1ccc(Cl)c(C(F)(F)F)c1 | 13 | -7 | 13 | -4 | 15 | 13
COc1ccc2oc(=O)c(C(=O)C[n+]3cccc(C)c3)cc2c1 | -14 | 13 | -13 | -31 | 32* | 0
CCCOP(=O)(c1ccc(N(C)C)cc1)C(Nc1ccccc1)c1ccc(N(C)C)cc1 (centres undefined) | -3 | -8 | 21 | -5 | 6 | 0
CC1CCC(C(C)C)C(OC(=O)C[n+]2cc(-c3ccc(Cl)cc3)n3c2CCC3)C1 (centres undefined) | -2 | -3 | 10 | -23 | 85* | 1
Cc1c2cnn(CC(=O)NCCN3CCOCC3)c(=O)c2c(C)n1Cc1ccccc1 | -4 | 4 | -3 | -14 | 32* | 6
NCCC(=O)N1c2ccccc2Sc2ccccc21 | -8 | -8 | 7 | -26 | 41* | 1
CCOC(=O)N1CCN(CCC(=O)Nc2cccc(Cl)c2C)CC1 | 52* | -4 | 6 | -27 | 39* | 1
O=C(COc1ccc2ccccc2c1Br)Nc1ccncc1 | 5 | 11 | -12 | -6 | 30* | 15*
CCc1nnc(NC(=O)CN2CCN(Cc3ccc(C)cc3)CC2)s1 | -5 | -1 | 14 | 6 | -7 | 0
Cc1cc(C)cc(-n2c(C)nc3cc(C(=O)O)ccc32)c1 | -1 | -7 | 12 | 2 | -3 | 1
CCSc1nnc(NC(=O)CC)s1 | 16* | -5 | 18 | 4 | -3 | 0
Cc1ccc(NC(=O)c2ccccc2NS(=O)(=O)c2ccc(Cl)s2)cc1 | -2 | 25* | 5 | -1 | 17 | 10
Cc1cccc[n+]1CC(=O)N1c2ccccc2Sc2ccccc21 | -13 | -5 | 13 | -34 | 99* | 0
CCCc1cc(C(=O)Nc2cc(C)ccc2O)no1 | -4 | -4 | -2 | -3 | 12 | 0
CCN1C(=O)C(=O)N(CC(=O)c2[nH]c(C)c(C(C)=O)c2C)C1=O | -3 | -4 | -1 | 1 | 2 | 0
CCOC(=O)c1cc2c(OC)ccc(OC)c2n1CC(=O)c1ccccc1 | -3 | -5 | 7 | 0 | -1 | 0
COc1cccc(-c2c(C(=O)N/N=C/c3ccco3)nnn2-c2nonc2N)c1 | 35* | -5 | 0 | 10 | -4 | 16*
COc1ccc(-n2c(COc3cccc4ccccc34)nnc2SC(C)C(=O)O)cc1 (centres undefined) | -11 | 32* | -6 | 5 | 4 | -1
COc1ccc(N(C)S(=O)(=O)c2cccc(C(=O)NCC(c3cccs3)N(C)C)c2)cc1 (centres undefined) | -7 | 13 | -1 | -26 | 52* | 1
CC1N=C(SCC(=O)c2ccc(F)cc2)N2C(C)N=C(SCC(=O)c3ccc(F)cc3)N12 (centres undefined) | -3 | 8 | -8 | 2 | -10 | 0
COc1cccc(CN(C)C(=O)c2cccc(S(=O)(=O)NCc3ccccc3)c2)c1OC | 1 | 1 | 10 | 6 | -13 | 4
CCOC1=C2[C@H]([C@H]3C(=O)N(c4ccccc4)C(=O)[C@H]3C1)[C@@H](C(C)C)N(S(=O)(=O)c1ccc(C)cc1)[C@H]2c1ccccc1 | -1 | 1 | 14 | 9 | -11 | 1
SMILES | M1 ag | CHO-K1 Ca antag | M1 PAM parental | CHRM1 PAM | CHRM1 antagonist | M1 ag parental
Cc1cccc(C(=O)NNC(=O)C2CCCCC2)c1O | -1 | -2 | 4 | -6 | 1 | 0
CCC1(c2ccc(F)cc2)NC(=O)N(CC(=O)N2CCc3ccccc32)C1=O (centres undefined) | 24* | 17 | -16 | -7 | 9 | 6
O=c1c2cc(NC(=S)NCCCN3CCC(Cc4ccccc4)CC3)ccc2nc2n1CCCCC2 | -2 | -6 | 11 | -26 | 67* | 10
Cn1c(CCN2CCN(c3ccccn3)CC2)nc2cc(NS(=O)(=O)c3ccc(Cl)cc3)ccc21 | -1 | 9 | -9 | -24 | 98* | 7
CC(=O)N1c2ccccc2Sc2ccc3ccccc3c21 | -7 | -6 | 21 | 2 | -7 | 1
OCCN(CCO)CC(O)CN1c2ccccc2Sc2ccccc21 (centres undefined) | -7 | 5 | -3 | -7 | 9 | 1
CN(C)C(=O)/C(=C/c1ccc(-c2cccc([N+](=O)[O-])c2)o1)NC(=O)c1ccccc1 | 6 | 4 | -4 | 7 | -7 | 22*
CCOC(=O)c1sc2nc(NC(=O)C(C)(C)C)sc2c1C | -5 | 4 | 3 | -19 | 32* | 5
COC(=O)c1c(NC(=O)c2cccc([N+](=O)[O-])c2)sc(C(N)=O)c1C | -4 | 29* | -10 | -6 | 9 | -1
OCC1(Cc2ccccc2)CCN(C2CCN(c3ccccc3F)CC2)CC1 | -3 | -2 | 9 | -21 | 35* | 12
COc1ccc(C)cc1NC(=O)C1CCN(C(=O)C2CC(=O)N(c3ccc(C)cc3)C2)CC1 (centres undefined) | 0 | 3 | 5 | 9 | -8 | 0
Cc1ccc(N2CC(C(=O)OCC(=O)Nc3cccc(Cl)c3C)CC2=O)cc1 (centres undefined) | -5 | -4 | 6 | 6 | -14 | 0
Cc1cc(Br)ccc1OCCCCN1CCCCC1 | -9 | -5 | 14 | -26 | 42* | 5
CC1=C(C)CS(=O)N(S(=O)(=O)c2ccccc2)C1 (centres undefined) | 15 | -2 | 6 | -3 | 5 | 3
OCC1(CCc2ccccc2)CCCN(C/C=C/c2ccccc2)C1 (centres undefined) | -9 | -9 | -9 | -25 | 35* | 0
COc1ccc(NS(=O)(=O)c2ccc(-c3coc(C)n3)cc2)cc1OC | 5 | 50* | -29 | -17 | 63* | 20*
O=C(Cc1ccccc1Cl)c1ccccc1 | 2 | -11 | -9 | 32* | -14 | 0
O=C(Cc1coc2ccc3ccccc3c12)Nc1nccs1 | 4 | 26* | -7 | 6 | 1 | 0
CCOC(=O)C1CCCN(CC(=O)NC2CC2)C1 (centres undefined) | 25* | -3 | 10 | 9 | -12 | 0
O=C(NN1C(=O)/C(=C/c2ccc(O)cc2)SC1=S)c1ccccc1O | 11 | -6 | -6 | -2 | 14 | 5

From PubChem BioAssay
